Assay [1] in a line: Wnt pathway potentiators raising nuclear beta-catenin – imaging, WNT3A-conditioned medium, mouse C2C12, NPC library, primary screen (AID 1117326; in the data active = nuclear beta-catenin stimulation mostly above about 4.2%, no sharp cut-off; inactive = mostly below about 10%; also: reference of the scale not given here). The conditions noted are these: stronger effect = higher value.
Assay [2] can be described thus: stimulators of insulin release from INS-1E, primary screen, cell-based, 5 mM glucose, NPC library (AID 1117329;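 active = compound raises insulin release from rat beta cells at 5 mM glucose, no numeric limit stated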; also: reference of the scale not given here). The settings on record: rat INS-1E insulin secretion, at 10 µM, stronger effect = higher value.
The nature of assay [3]: growth inhibition of GSK3B-pretreated HCT116 cells – cell-based, CellTiter-Glo, 0.2 to 20 µM (AID 1117336). The conditions noted are these: HCT116 viability after GSK3B inhibitor, at 20 µM, stronger effect = higher value. On the technique in general: ATP-based viability assays read luminescence as a measure of living cells.
Assay [4] can be described thus: inhibition of endothelial tube formation, primary screen, imaging, VEGF stimulated, CD31 staining, tube area, NPC library (AID 1117340;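 active = compound that reduces growth-factor-driven endothelial tube area in a mixed cell culture, no cutoff stated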). The settings on record: VEGF-stimulated ADSC/ECFC co-culture, at 10 µM, stronger effect = higher value.
Assay [5] in a line: GLP1 release stimulators, primary, NCI-H716, NPC library (AID 1117341;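 active = compound raises GLP1 secretion from the human gut endocrine cells, with no numeric limit stated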; also: reference of the scale not given here). The settings on record: NCI-H716 cells, at 10 µM, stronger effect = higher value.
Assay [6] in a line: HCT116 colon cancer cell growth inhibition, primary screen, CellTiter-Glo luminescence, NPC library (AID 1117342;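 active = compounds that lower survival of HCT116 colon cancer cells in the luminescence readout, no numeric limit stated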). The conditions noted are these: at 20 µM (top of the series).
A short description of assay [7]: reduced SW480 viability measured with CellTiter-Glo, NPC library, primary (AID 1117343;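 active = compounds that lower viability of the colon cancer cells in the luminescence readout, with no numeric limit stated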). The conditions noted are these: CellTiter-Glo luminescence; at 20 µM (top of the series).
A short description of assay [8]: NPC library primary testing for decreased DLD-1 cell viability via CellTiter-Glo (AID 1117346;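 active = compounds that lower survival of DLD-1 colon cancer cells in the luminescence readout, no cutoff given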). The settings on record: DLD-1 viability, CellTiter-Glo luminescence; at 20 µM (top of the series).

Active and inactive are the calls of the source.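 The calls were made as follows, unless noted: active = compounds lowering colon cancer cell viability after pretreatment blocking the GSK3B kinase; inactive = the rest.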

For `CCN(CC)C(=O)C1CN2CCc3cc(OC)c(OC)cc3C2CC1OC(C)=O` (centres undefined), the nuclear beta-catenin stimulation in assay [1] (at 10 µM) is -1.5% (inactive); in assay [1] (stimulation, at 2 µM), 1.3%. Moreover, in assay [2], the insulin secretion stimulation is 3.5% (inactive). Moreover, the viability decrease in assay [3] is -0.1% (inactive). In assay [4], the tube area decrease was 1.2% (inactive). Besides, the GLP1 secretion stimulation in assay [5] is 10.9% (inactive). Also, in assay [6], the inhibition of viability was 17.1% (inactive). Further, the values for the viability decrease (inhibition) in assay [7] and in assay [8] were 6.1% (inactive) and -4.5% (inactive), respectively.

As to `CN(C)c1cc(NC(=O)CNC(C)(C)C)c(O)c2c1C[C@@H]1C[C@H]3[C@H](N(C)C)C(=O)C(C(N)=O)=C(O)[C@@]3(O)C(=O)C1=C2O`, the nuclear beta-catenin stimulation in assay [1] (at 10 µM) was -0.8% (inactive); in assay [1] (stimulation, at 2 µM), -1.4%. The insulin secretion stimulation in assay [2] is -0.5% (inactive). Also, the viability decrease in assay [3] was 70% (active). The tube area decrease in assay [4] is -8.6% (inactive). The GLP1 secretion stimulation in assay [5] was 3.4% (inactive). Besides, the inhibition of viability in assay [6] is 59.6% (active). Further, the results for the viability decrease (inhibition) in assay [7] and in assay [8] were 72% (active) and 58.1% (active), respectively.

`Cc1c(C(=O)NCCO)[n+](=O)c2ccccc2n1[O-]`: the nuclear beta-catenin stimulation in assay [1] (at 10 µM) was 5% (inactive); in assay [1] (stimulation, at 2 µM), 3%. Also, in assay [2], the insulin secretion stimulation is -1.6% (inactive). Besides, in assay [3], the viability decrease was -6.4% (inactive). The tube area decrease in assay [4] is 14% (inactive). Also, the GLP1 secretion stimulation in assay [5] was -0.4% (inactive). Besides, the inhibition of viability in assay [6] was 0.3% (inactive). For the same compound, the viability decrease (inhibition) in assay [7] was -17.1% (inactive); in assay [8], -6.2% (inactive).

Consider `CCCc1ncc(C(=O)O)s1`, for which the nuclear beta-catenin stimulation is -1.1% (inactive) in assay [1] (at 10 µM) and -1.2% in assay [1] (stimulation, at 2 µM). Besides, in assay [2], the insulin secretion stimulation was 4.2% (inactive). The viability decrease in assay [3] is -8.2% (inactive). The tube area decrease in assay [4] is 9.7% (inactive). In addition, the GLP1 secretion stimulation in assay [5] is -5.4% (inactive). For the same compound, the inhibition of viability in assay [6] was 5.1% (inactive). Also, the values for the viability decrease (inhibition) in assay [7] and in assay [8] were 2.1% (inactive) and -6.8% (inactive), respectively.

Regarding `CCCCC(=O)O[C@H]1CC[C@H]2[C@@H]3CCc4cc(O)ccc4[C@@H]3CC[C@]12C`, the nuclear beta-catenin stimulation was -0.4% (inactive) in assay [1] (at 10 µM) and -0.3% in assay [1] (stimulation, at 2 µM). For the same compound, in assay [2], the insulin secretion stimulation was 1.2% (inactive). For the same compound, in assay [3], the viability decrease was 99.1% (active). Further, the tube area decrease in assay [4] was 108% (active). Besides, the GLP1 secretion stimulation in assay [5] was -4.2% (inactive). Further, in assay [6], the inhibition of viability is 91.3% (active). Further, the figures for the viability decrease (inhibition) in assay [7] and in assay [8] were 103% (active) and 74.4% (active), respectively.

`COc1ccc2cc1Oc1cc3c(cc1OC)CC[N+](C)(C)[C@H]3Cc1ccc(cc1)Oc1c(OC)c(OC)cc3c1[C@@H](C2)[N+](C)(C)CC3`: the nuclear beta-catenin stimulation is 0.3% (inactive) in assay [1] (at 10 µM) and -0.1% in assay [1] (stimulation, at 2 µM). In assay [2], the insulin secretion stimulation was 0.65% (inactive). For the same compound, the viability decrease in assay [3] is 13.2% (inactive). The tube area decrease in assay [4] is 3.3% (inactive). The GLP1 secretion stimulation in assay [5] was 2.3% (inactive). In assay [6], the inhibition of viability was 7.8% (inactive). The viability decrease (inhibition) in assay [7] was 14% (inactive); in assay [8], 6.2% (inactive).

On to `N#C[C@H]1C[C@H]2C[C@@H]2N1C(=O)[C@@H](N)C12CC3CC(CC(O)(C3)C1)C2`, for which the nuclear beta-catenin stimulation is 0.4% (inactive) in assay [1] (at 10 µM) and 1.1% in assay [1] (stimulation, at 2 µM). In addition, the insulin secretion stimulation in assay [2] is -2% (inactive). The viability decrease in assay [3] was -4.75% (inactive). Further, the tube area decrease in assay [4] was 2.7% (inactive). Moreover, the GLP1 secretion stimulation in assay [5] is 1.4% (inactive). In assay [6], the inhibition of viability was -5.3% (inactive). Also, the viability decrease (inhibition) was 9.8% (inactive) in assay [7] and 6.25% (inactive) in assay [8].

For `COc1ccc(/C=C/C(=O)c2ccc(OC)cc2OC)cc1`, the nuclear beta-catenin stimulation is 7.4% (inactive) in assay [1] (at 10 µM) and -0.5% in assay [1] (stimulation, at 2 µM). Also, the insulin secretion stimulation in assay [2] is 2.6% (inactive). Moreover, the viability decrease in assay [3] is 77.7% (active). Further, in assay [4], the tube area decrease was 54.9% (active). The GLP1 secretion stimulation in assay [5] is -6.1% (inactive). Further, the inhibition of viability in assay [6] was 58.1% (active). The viability decrease (inhibition) in assay [7] is 94.5% (active); in assay [8], 81.6% (active).

Regarding `CCOC(=O)[C@H](CCc1ccccc1)N[C@H]1CCCN2CCC[C@@H](C(=O)O)N2C1=O`, the nuclear beta-catenin stimulation in assay [1] (at 10 µM) is -0.5% (inactive); in assay [1] (stimulation, at 2 µM), 0.8%. Besides, the insulin secretion stimulation in assay [2] is -0.4% (inactive). Besides, in assay [3], the viability decrease was -16.7% (inactive). Further, the tube area decrease in assay [4] is -6.5% (inactive). Besides, in assay [5], the GLP1 secretion stimulation was 4.4% (inactive). The inhibition of viability in assay [6] is 4.2% (inactive). Moreover, the viability decrease (inhibition) in assay [7] was 4.5% (active); in assay [8], -2.1% (inactive).

As for `CN1CCC[C@@H]1c1cccnc1`, the nuclear beta-catenin stimulation in assay [1] (at 10 µM) is -0.7% (inactive); in assay [1] (stimulation, at 2 µM) it was 1.5%. In addition, in assay [2], the insulin secretion stimulation was 1.5% (inactive). Moreover, the viability decrease in assay [3] is -2.3% (inactive). The tube area decrease in assay [4] is 12.5% (inactive). Also, the GLP1 secretion stimulation in assay [5] was 3.1% (inactive). Further, the inhibition of viability in assay [6] is -5.8% (inactive). In addition, the viability decrease (inhibition) was 25.8% (inactive) in assay [7] and -23.3% (inactive) in assay [8].

In the case of `Cc1ncc(C[n+]2csc(CCOP(=O)(O)O)c2C)c(N)n1`, the nuclear beta-catenin stimulation was 0.8% (inactive) in assay [1] (at 10 µM) and -0.6% in assay [1] (stimulation, at 2 µM). In assay [2], the insulin secretion stimulation is -0.4% (inactive). Further, the viability decrease in assay [3] was -15.6% (inactive). The tube area decrease in assay [4] is -8.2% (inactive). The GLP1 secretion stimulation in assay [5] was 1% (inactive). Moreover, the inhibition of viability in assay [6] is -0.4% (inactive). In addition, the viability decrease (inhibition) in assay [7] was -13.2% (inactive); in assay [8] it was 17.1% (inactive).

As to `O=P(O)(O)OCC(O)CO` (centres undefined), the nuclear beta-catenin stimulation is 0.5% (inactive) in assay [1] (at 10 µM) and 0.5% in assay [1] (stimulation, at 2 µM). In addition, the insulin secretion stimulation in assay [2] was -2.1% (inactive). Besides, in assay [3], the viability decrease is 4.35% (inactive). Further, the tube area decrease in assay [4] was -14.2% (inactive). Moreover, in assay [5], the GLP1 secretion stimulation was 0.6% (inactive). Besides, the inhibition of viability in assay [6] was 9.3% (inactive). Also, the viability decrease (inhibition) was 23.1% (inactive) in assay [7] and 18.2% (inactive) in assay [8].

For `COc1cccc2c1C(=O)c1c(O)c3c(c(O)c1C2=O)C[C@@](O)(C(=O)CO)C[C@@H]3O[C@H]1C[C@H](N)[C@H](O[C@@H]2CCCCO2)[C@H](C)O1`, the nuclear beta-catenin stimulation in assay [1] (at 10 µM) is 26.6% (active); in assay [1] (stimulation, at 2 µM), 79.4%. In addition, in assay [2], the insulin secretion stimulation is 0.2% (inactive). In assay [3], the viability decrease is 78.8% (active). Further, in assay [4], the tube area decrease was -67.7% (active). In addition, the GLP1 secretion stimulation in assay [5] was -0.8% (inactive). Moreover, the inhibition of viability in assay [6] was 66.5% (active). Further, the viability decrease (inhibition) in assay [7] is 81% (active); in assay [8], 76% (active).

Consider `CCCCCCCCCCCCCC(=O)OC(C)C`, for which the nuclear beta-catenin stimulation in assay [1] (at 10 µM) is 1.2% (inactive); in assay [1] (stimulation, at 2 µM), -0.6%. Also, in assay [2], the insulin secretion stimulation was 0.9% (inactive). Moreover, the viability decrease in assay [3] is -8.2% (inactive). Besides, in assay [4], the tube area decrease was -9.5% (inactive). Besides, in assay [5], the GLP1 secretion stimulation is -0.1% (inactive). Moreover, the inhibition of viability in assay [6] was 8.25% (inactive). The viability decrease (inhibition) in assay [7] was 7.7% (inactive); in assay [8], 24.3% (inactive).

Consider `Cc1cccc(N(C)C(=S)Oc2ccc3c(c2)C2CCC3C2)c1` (centres undefined), for which the nuclear beta-catenin stimulation was 0.3% (inactive) in assay [1] (at 10 µM) and 0.6% in assay [1] (stimulation, at 2 µM). For the same compound, the insulin secretion stimulation in assay [2] is 1% (inactive). For the same compound, the viability decrease in assay [3] was -64.8% (inactive). In addition, in assay [4], the tube area decrease was 15.8% (inactive). Besides, the GLP1 secretion stimulation in assay [5] was -4.7% (inactive). Further, the inhibition of viability in assay [6] is 50.2% (active). Moreover, the viability decrease (inhibition) in assay [7] is 80% (active); in assay [8] it was 56.8% (active).

Regarding `CCCCCCCCCCCCCC[N+](C)(C)Cc1ccccc1`, the nuclear beta-catenin stimulation in assay [1] (at 10 µM) was 55% (active); in assay [1] (stimulation, at 2 µM), -0.7%. In addition, the insulin secretion stimulation in assay [2] is 3.5% (inactive). Moreover, in assay [3], the viability decrease was 99.5% (active). Moreover, the tube area decrease in assay [4] was 109% (active). Further, the GLP1 secretion stimulation in assay [5] is -0.6% (inactive). For the same compound, the inhibition of viability in assay [6] is 99.2% (active). The viability decrease (inhibition) is 101% (active) in assay [7] and 102% (active) in assay [8].

The values above are taken from PubChem BioAssay.
